Measured values reported in PubChem BioAssay (NCATS).
Results filed as inconclusive are left out. Entries that show only a call come without a potency. The source made the active and inactive calls. The call rests on the fitted dose curve; in most records, active means well fitted curve in the direction sought with a large enough effect; inconclusive means small, poorly fitted or top-dose-only effect, or another doubt; inactive means no such curve, though single readings can be large; an effect the other way counts as inactive or inconclusive.

Assay: qHTS of pediatric cancer cell lines to identify multiple opportunities for drug repurposing: Primary screen for U-2 OS cells (AID 1347096); further: nearly all actives have a fitted effect of over 50% in size
Conditions: U-2 OS viability, CellTiter-Glo luminescence, 48 h; series mostly up to 46 µM
Summary of the method: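 Cells (500-1,000/well) in growth media were settled 5 h at 37 degrees C, then given compounds for 48 h. Viability was read as CellTiter-Glo luminescence. Primary runs used MIPE at 11 points (0.78 nM-46 µM) and NPC at 8 points (0.59 nM-46 µM); follow-ups used 11 points.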
Potency means the concentration at half of the fitted maximal effect.

| Structure (SMILES) | Potency |
| --- | --- |
| CNC(=O)c1ccc(-c2cnc3ncc(Cc4ccc5ncccc5c4)n3n2)cc1F | inactive |
| COc1cc2c(NC3CCN(C(C)C)CC3)nc(C3CCCCC3)nc2cc1OCCCN1CCCC1 | inactive |
| Cc1cnc(-c2cnc(NCCNc3ccc(C#N)cn3)nc2-c2ccc(Cl)cc2Cl)[nH]1 | inactive |
| COc1ccc(CC2SC(=O)NC2=O)cc1C(=O)NCc1ccc(C(F)(F)F)cc1 (stereo not drawn) | inactive |
| CS(=O)(=O)c1ccc(-c2cnc(N)c(C(=O)Nc3ccccc3)n2)cc1 | inactive |
| CCc1cc2c(cc1N1CCC(N3CCOCC3)CC1)C(C)(C)c1[nH]c3cc(C#N)ccc3c1C2=O | inactive |
| Fc1cc(-c2cccc3ncc(-c4cnn(C5CCNCC5)c4)nc23)cc(F)c1CN1CCOCC1 | inactive |
| CC[C@H](CO)Nc1nc(NCc2ccccc2)c2ncn(C(C)C)c2n1 | inactive |
| O=C(c1cncc(Br)c1)N1CCC(N2CCCC2)CC1 | inactive |
| CN1CCN(c2cc(C(=O)Nc3ccc4c(c3)-c3c(c(C(N)=O)nn3-c3ccc(F)cc3)CC4)c(Cl)cn2)CC1 | 23.5 µM (active) |
| CC(C)(C)NC(=O)[C@H]1CN(Cc2cccnc2)CCN1C[C@@H](O)C[C@@H](Cc1ccccc1)C(=O)N[C@H]1c2ccccc2C[C@H]1O | inactive |

Assay: qHTS of pediatric cancer cell lines to identify multiple opportunities for drug repurposing: Primary screen for Saos-2 cells (AID 1347097); further: nearly all actives have a fitted effect of over 40% in size
Conditions: Saos-2 viability, CellTiter-Glo ATP luminescence, 48 h; series mostly up to 46 µM
Summary of the method: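 Viability was measured as metabolically active cells after 48 hours of treatment, read by CellTiter-Glo luminescence. Compounds were tested at multiple final concentrations, giving concentration-response curves.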

| Structure (SMILES) | Potency |
| --- | --- |
| COc1cc(C(C)C)c2c(c1)S(=O)(=O)N(COc1cc(=O)n3cccc(OCCN4CCCCC4)c3n1)C2=O | 26.4 µM (active) |
| Cc1ccc2nc(NC(=O)CSc3nc4c(c(=O)n3-c3ccccc3)SCC4)sc2c1 | 14.8 µM (active) |
| CCN(CC)CCNC(=O)c1ccc2nc(-c3ccccc3)c(-c3ccc(CN4CCC(n5c(=O)[nH]c6ccccc65)CC4)cc3)nc2c1 | 6.62 µM (active) |
| CCC(=C(c1ccccc1)c1ccc(OCCN(C)C)cc1)c1ccccc1 | 18.7 µM (active) |
| COC(=O)C1=C(C)NC(C)=C(C(=O)OCCN2CCN(C(c3ccccc3)c3ccccc3)CC2)C1c1cccc([N+](=O)[O-])c1 (stereo not drawn) | 13.3 µM (active) |
| CNC(=O)c1ccc(-c2cnc3ncc(Cc4ccc5ncccc5c4)n3n2)cc1F | inactive |
| COc1cc2c(NC3CCN(C(C)C)CC3)nc(C3CCCCC3)nc2cc1OCCCN1CCCC1 | 18.7 µM (active) |
| CS(=O)(=O)c1ccc(-c2cnc(N)c(C(=O)Nc3ccccc3)n2)cc1 | inactive |
| Fc1cc(-c2cccc3ncc(-c4cnn(C5CCNCC5)c4)nc23)cc(F)c1CN1CCOCC1 | 29.6 µM (active) |
| CN(C1CCc2c(c3ccccc3n2CC(=O)O)C1)S(=O)(=O)c1ccc(F)cc1 (stereo not drawn) | inactive |
| O=C(c1cncc(Br)c1)N1CCC(N2CCCC2)CC1 | inactive |
| CCCNC(=O)Nc1ccc(Oc2ncnc3cc(OC)c(OC)cc23)cc1Cl | inactive |
| CN1CCN(c2cc(C(=O)Nc3ccc4c(c3)-c3c(c(C(N)=O)nn3-c3ccc(F)cc3)CC4)c(Cl)cn2)CC1 | 16.6 µM (active) |
| COc1cc(-c2nn(C3CCC(N4CCN(C(C)=O)CC4)CC3)c3ncnc(N)c23)ccc1NC(=O)c1cc2ccccc2n1C (stereo not drawn) | 0.526 µM (active) |

Assay: qHTS of pediatric cancer cell lines to identify multiple opportunities for drug repurposing: Primary screen for SK-N-SH cells (AID 1347098); further: nearly all actives have a fitted effect of over 65% in size
Conditions: SK-N-SH viability, CellTiter-Glo luminescence, 48 h; series mostly up to 57 µM
Summary of the method: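 Cells (500-1,000/well) rested 5 h, then received compounds for 48 h; metabolically active cells were measured by CellTiter-Glo luminescence. Final concentrations spanned up to 46 µM (MIPE, 11-point) or 0.59 nM-46 µM (NPC, 8-point) in primary screens, 11-point in follow-ups.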

| Structure (SMILES) | Potency |
| --- | --- |
| CCCn1c(=O)c2[nH]c(-c3cnn(Cc4cccc(C(F)(F)F)c4)c3)nc2n(CC)c1=O | inactive |
| Cc1c(C)n(Cc2ccc(-c3ccccc3C(=O)O)cc2)c2ccc(C(=O)N[C@@H](C)c3ccc([N+](=O)[O-])cc3)cc12 | 3.04 µM (active) |
| Cn1cc(-c2ccncc2)c(-c2ccc(OCc3ccc4ccccc4n3)cc2)n1 | inactive |
| CCN(CC)CCNC(=O)c1ccc2nc(-c3ccccc3)c(-c3ccc(CN4CCC(n5c(=O)[nH]c6ccccc65)CC4)cc3)nc2c1 | 27.1 µM (active) |
| CNC(=O)c1ccc(-c2cnc3ncc(Cc4ccc5ncccc5c4)n3n2)cc1F | inactive |
| COc1cc2c(NC3CCN(C(C)C)CC3)nc(C3CCCCC3)nc2cc1OCCCN1CCCC1 | 10.8 µM (active) |
| COc1ccc(CC2SC(=O)NC2=O)cc1C(=O)NCc1ccc(C(F)(F)F)cc1 (stereo not drawn) | inactive |
| CS(=O)(=O)c1ccc(-c2cnc(N)c(C(=O)Nc3ccccc3)n2)cc1 | inactive |
| CCc1cc2c(cc1N1CCC(N3CCOCC3)CC1)C(C)(C)c1[nH]c3cc(C#N)ccc3c1C2=O | inactive |
| Fc1cc(-c2cccc3ncc(-c4cnn(C5CCNCC5)c4)nc23)cc(F)c1CN1CCOCC1 | 24.1 µM (active) |
| Cc1cn2c(-c3cn[nH]c3)cnc2c(Nc2ccc(C(=O)N3CCNCC3)cc2F)n1 | 24.1 µM (active) |
| CCN(CC)CCCCNc1ncc2cc(-c3cc(OC)cc(OC)c3)c(NC(=O)NC(C)(C)C)nc2n1 | 6.81 µM (active) |
| N#CCNC(=O)c1ccc(-c2ccnc(Nc3ccc(N4CCOCC4)cc3)n2)cc1 | 12.1 µM (active) |
| O=C(c1cncc(Br)c1)N1CCC(N2CCCC2)CC1 | inactive |
| CCCNC(=O)Nc1ccc(Oc2ncnc3cc(OC)c(OC)cc23)cc1Cl | inactive |
| CN1CCN(c2cc(C(=O)Nc3ccc4c(c3)-c3c(c(C(N)=O)nn3-c3ccc(F)cc3)CC4)c(Cl)cn2)CC1 | 7.64 µM (active) |
| COc1cc(-c2nn(C3CCC(N4CCN(C(C)=O)CC4)CC3)c3ncnc(N)c23)ccc1NC(=O)c1cc2ccccc2n1C (stereo not drawn) | 3.41 µM (active) |
| CC(C)(C)NC(=O)[C@H]1CN(Cc2cccnc2)CCN1C[C@@H](O)C[C@@H](Cc1ccccc1)C(=O)N[C@H]1c2ccccc2C[C@H]1O | 15.2 µM (active) |
